# Results published in PubChem BioAssay AID1347416 (National Center for Advancing Translational Sciences (NCATS), 2020).
# About 1,600 (39%) of roughly 4,100 compounds were called active. Inconclusive results (about 25%) are left out. Calls follow the shape of the dose curve; as a rule, active = well fitted inhibition curve with a large enough effect; inconclusive = small, poorly fitted or top-dose-only effect; inactive = no such curve, though single readings can be large or run the other way. The list shows a part of the results. Where a call stands in place of a potency, no number is given.
# Test: qHTS Validation assay for Inhibitors of Plasmodium falciparum Dd2 growth in vitro; also: nearly all actives have a fitted effect of over 70% in size
# Conditions: P. falciparum Dd2 in RBCs, SYBR Green growth, 72 h; series mostly up to 28.7 µM
# Method in brief: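 P. falciparum Dd2-infected red blood cells (2.5% hematocrit, 0.3% parasitemia) grown 72 h at 37 °C under 5% O2 with compounds in a titration, 29 uM to 0.5 nM final. Growth read as SYBR Green-1 fluorescence after ~16 h lysis; artesunate 300 nM as positive control.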
# Potency is read from the fitted curve at half-maximal effect.
row,Structure (SMILES),Potency
1,CN1CCOc2c(C(=O)NCCc3cnc[nH]3)cc(-c3ccc(N4CCOCC4)cc3)cc21,inactive
2,O=C(CCl)Nc1cccc(-c2cnc3ccccc3n2)c1,6.68 µM (active)
3,CCCN(CCC)CCNC(=O)c1cc2c(-c3ccc(Cl)cc3)nn(C)c2s1,0.596 µM (active)
4,Nc1ccc2oc(-c3ccc4nc[nH]c4c3)nc2c1,13.3 µM (active)
5,CNC(=O)N1CCC(Cc2nncn2C(C)C)C1 (stereo unspecified),inactive
6,Cc1ccc(NC(=O)c2c(C)oc3ccc(O)c(CN4CCCCCC4)c23)c(C)c1,4.73 µM (active)
7,c1csc(-c2cn3ccc4ccccc4c3n2)c1,inactive
8,c1csc(-c2ccnc(N[C@H]3CO[C@H]4[C@@H]3OC[C@@H]4NCC3CCCCC3)n2)c1,12.2 µM (active)
9,CCc1cccc(NC(=O)C(Cc2ccccc2)NS(=O)(=O)c2ccc3c(c2)oc(=O)n3C)c1 (stereo unspecified),inactive
10,O=C1NC(=NC2CCCC2)C2(CCN(Cc3ccsc3)C2)N1c1cccnc1 (stereo unspecified),inactive
11,CCCN1CCN(CCCNC(=O)c2ccc3c(c2)sc2nc(-c4ccc(OCC)cc4)cn23)CC1,4.22 µM (active)
12,COc1ccc(-c2ccc3ncc(Nc4ccncc4)n3n2)cc1OC,4.85 µM (active)
13,COC(=O)C1C2C=CC3(CN(Cc4cccs4)C(=O)C13)O2 (stereo unspecified),inactive
14,O=C1CC2CCCC(C1)N2C(=O)c1ccc(C(F)(F)F)cc1,inactive
15,Cc1cccc(NC(=O)Cn2nc3n(c2=O)CCCC3)c1C,inactive
16,COc1cccc(-c2cc3c(=O)n(CCNC(=O)c4cccc5[nH]ccc45)ccn3n2)c1,inactive
17,Cc1cc(=O)n(C(C)C(=O)NCc2ccccc2Cl)c2c1c(C)nn2-c1ccccc1 (stereo unspecified),inactive
18,Cc1cc(CN2CCC(CO)(Cc3ccccc3Cl)CC2)cc(C)c1O,16.8 µM (active)
19,CCCCOc1ccc(NC2=NC3(CCCCC3)N=C(N)N2)cc1,8.41 µM (active)
20,Oc1ccccc1CN1CCOC[C@H]1c1ncc(-c2ccc(C(F)(F)F)cc2)[nH]1,4.85 µM (active)
21,CCCCOc1ccc(C(=O)N/C(=C\c2cccc([N+](=O)[O-])c2)C(=O)OC(C)C)cc1,2.11 µM (active)
22,CC(C)c1cccc(NC(=O)c2ccc(CN3C(=O)NC4(CCOCC4)C3=O)cc2)c1,inactive
23,O=C(Cc1ccccc1)N1CCCC2(CC(c3ccccn3)=NO2)C1 (stereo unspecified),inactive
24,COc1ccc(-c2cn3c(n2)sc2cc(C(=O)NCCCN4CCCCC4)ccc23)cc1,4.73 µM (active)

row,Structure (SMILES),Potency
1,O=C(NCCc1cccnc1)c1ccc(-c2nnc3ccc(NC(=O)C4CCC4)cn23)cc1,6.68 µM (active)
2,O=C(CN1CCN(S(=O)(=O)c2cccs2)CC1)NCC1CCCCC1,inactive
3,C/C(=N\NC(=O)c1cccc(Br)c1)c1ccccn1,4.73 µM (active)
4,O=C(NCc1nnc2ccc(-c3ccccc3)nn12)c1ccoc1,inactive
5,CCOc1ccc(-c2nonc2NC(=O)c2ccc(C)cc2)cc1OCC,1.68 µM (active)
6,CC(C)C(=O)N1Cc2ccccc2CC2(CCCN(CC3CCCCC3)C2)C1 (stereo unspecified),0.0531 µM (active)
7,O=C(Nc1ccc(C(=O)OC[C@@H]2CCCN3CCCC[C@H]23)cc1)c1cccc(Br)c1,6.68 µM (active)
8,COc1cccc(-c2noc(CCCc3nc(-c4cccnn4)no3)n2)c1,inactive
9,COc1ccc2c(CNCc3ccccc3OC)c(C(=O)O)n(Cc3ccc(F)cc3Cl)c2c1,15 µM (active)
10,COc1ccc(CN2CCC(CO)(CCCc3ccccc3)CC2)c(Cl)c1OC,8.41 µM (active)
11,CCc1cc(C(=O)OC)c(NC(=O)CN2CCN(C(=O)c3ccco3)CC2)s1,5.96 µM (active)
12,CC1(C)C(=O)N(CC2CCOCC2)[C@H]2CN(Cc3ccccc3O)C[C@H]2[S+]1(=O)[O-],inactive
13,Cc1cnc(C(=O)Nc2cccc3cccnc23)cn1,2.66 µM (active)
14,O=C(CCC[C@H]1NC[C@@H]2C[C@H]1CN(Cc1ccccc1)C2)NCCCN1CCCc2ccccc21,10.6 µM (active)
15,CCCCC(=O)NC(c1cccc([N+](=O)[O-])c1)c1c(OC(C)=O)ccc2ccccc12 (stereo unspecified),3.76 µM (active)
16,Cc1ccc(NC(=O)CCSc2nc(-c3ccco3)cc(C(F)(F)F)n2)cc1F,inactive
17,CC(C)(C(=O)N1CCN(Cc2ccccc2)CC(O)C1)c1ccccc1 (stereo unspecified),inactive
18,Cc1cc(C)cc(Nc2cc(C)nc3nc(C)nn23)c1,5.31 µM (active)
19,O=C(NCCCn1cccn1)C1Cn2cccc2C(=O)N1Cc1ccccc1 (stereo unspecified),inactive
20,O=C(CCc1ccccc1)N1CCc2c(nc(-c3ccc(F)cc3)[nH]c2=O)C1,inactive
21,CCN(CC)C(=O)C[C@@H]1c2nc(NC(=O)c3cccc(F)c3)sc2C[C@@H]2[C@](C)(CO)[C@H](O)CC[C@]21C,9.44 µM (active)
22,Cc1nc(C)c(C(=O)NCC2CCCCC(=O)N2)s1 (stereo unspecified),inactive
23,COc1ccc(-c2[nH]nc3ncc(-c4ccc([S+](C)(=O)[O-])cc4)nc23)c(C)c1,15.3 µM (active)
24,O=C(NCCc1c[nH]c2ccccc12)c1cncc(Br)c1,inactive

row,Structure (SMILES),Potency
1,CCOC(=O)N1CCc2c(sc3nc4n(c(=O)c23)N=C(c2ccc(OC)cc2)CS4)C1,inactive
2,CCC(=O)N1CCc2cc(Br)cc(S(=O)(=O)N3CCCC(C(=O)NC(C)(C)C)C3)c21 (stereo unspecified),3.35 µM (active)
3,COc1ccc(/C=N/Nc2cc(C)nc(-n3nc(C)cc3C)n2)c(OC)c1,5.31 µM (active)
4,Cc1[nH]c2c(C)cccc2c(=O)c1Br,5.31 µM (active)
5,O=C1Nc2ccc(-c3ccc(Cl)cc3)cc2C(=O)N2CCN(C(=O)c3ccccc3)C[C@H]12,inactive
6,OC(Cc1ccncc1)(c1ccccc1)c1ccccc1,inactive
7,CCOc1ccc(-c2cn3c(n2)sc2cc(C(=O)NCCCc4ccccc4)ccc23)cc1,inactive
8,CCOc1ccccc1C(=O)N1CCN(C(=O)c2nnn3c2COC(c2ccccc2)C3)CC1 (stereo unspecified),16.8 µM (active)
9,CCCS(=O)(=O)NCCc1ncc(C)n1C(C)C,inactive
10,Cc1ccc2c(C)c(C(=O)N3CCCC3c3nc(C(C)C)no3)oc2c1C (stereo unspecified),6.68 µM (active)
11,COCCNC(=O)[C@H]1C[C@H](Oc2ccccc2)CN1C(=O)c1ccccc1OC,inactive
12,O=C(Nc1cccc2ccccc12)O[C@@H]1CO[C@H]2[C@@H]1OC[C@@H]2n1nnnc1-c1ccc(-c2ccccc2)cc1,inactive
13,c1ccc2cc3c(NCCN4CCOCC4)ccnc3cc2c1,1.68 µM (active)
14,Cc1cccc(OCCSc2nc3ccc(NC(=O)c4cccs4)cc3s2)c1,9.44 µM (active)
15,COc1cccc(NC(=O)c2sc3nc(C)c(C(=O)Nc4ccc(C)cc4C)c(-c4ccccc4Cl)c3c2N)c1,2.66 µM (active)
16,CN1CC2(CCCN(CC3CC3)C2)c2cc(C(=O)NCCOc3ccccc3)ccc21 (stereo unspecified),17.2 µM (active)
17,COc1cc(C2NC(=O)c3c(sc4c3CCN(C)C4)N2)cc(OC)c1OC (stereo unspecified),inactive
18,Nc1cc2ccncc2c2ccccc12,0.266 µM (active)
19,COc1cc(C#Cc2c(-c3cncn3C)n(C)c3ccc(-c4ccc5[nH]ccc5c4)cc23)cc(OC)c1,2.37 µM (active)
20,CC(C)C[C@H]1NC(=O)[C@@H]2C[C@@H](NC(=O)CS(=O)(=O)c3ccccc3)CCN2C1=O,inactive
21,CC(=O)N1CCCc2cc(S(=O)(=O)N3CCCC(C(=O)Nc4ccc(C)c(C)c4)C3)ccc21 (stereo unspecified),inactive
22,OC(CNC1CCCc2ccccc21)COc1c(Cl)cccc1Cl (stereo unspecified),1.68 µM (active)
23,O=C(Nc1ccc(F)c(F)c1)c1ccc(=O)n(Cc2ccc(F)cc2)c1,inactive
24,COc1ccc(C(=O)NCc2nnc3c(-c4nc(C(C)C)no4)cccn23)cc1F,inactive

row,Structure (SMILES),Potency
1,COc1ccc(-c2cc3c(=O)n(CCNC(=O)c4ccc(OC)c(OC)c4)ccn3n2)cc1,inactive
2,CN1CCN(c2cc(=O)c3ccnc(-c4cn[nH]c4)c3o2)CC1,inactive
3,CC(C)(C)N1C(=O)c2ccc(C(=O)Nc3ccc(-c4nc5ccccc5[nH]4)cc3)cc2C1=O,6.68 µM (active)
4,COc1ccc(OC)c(CNC(=O)C2CCN(c3ncnc4c3nc3n4CCCCC3)CC2)c1,inactive
5,Cc1ccc([S+](=O)([O-])NC2CCCN(c3nc4ncccc4o3)C2)cc1 (stereo unspecified),inactive
6,COc1cc(-c2nc(-c3ccccc3)c(-c3ccc(Br)cc3)[nH]2)cc(OC)c1O,2.11 µM (active)
7,O=C(Cc1cccs1)NC1CCN(c2cc(C(F)(F)F)ncn2)CC1,inactive
8,COc1ccc(OC)c(S(=O)(=O)NCCc2sc(C)nc2C)c1,inactive
9,CCOc1cc(C2c3c(oc4ccccc4c3=O)C(=O)N2Cc2ccc3c(c2)OCO3)ccc1O (stereo unspecified),inactive
10,CN(Cc1ccccc1F)C1CCc2ccccc21 (stereo unspecified),inactive
11,O=c1[nH]c(N2CCOCC2)nc2c1CCN(Cc1cc(Br)ccc1F)CC2,5.31 µM (active)
12,Cc1csc(Nc2ccc3c(n2)CN(Cc2ccccc2C)C(=O)CO3)n1,19.3 µM (active)
13,CN(Cc1cccnc1)Cc1ccccc1C(F)(F)F,inactive
14,Cc1ccc(-c2nc3ccccc3c(=O)n2O)cc1,inactive
15,COCc1ccc2c(c1)c(OC(C)(C)C(=O)N1CCN(CCO)CC1)nn2Cc1ccccc1,9.44 µM (active)
16,Cc1ncc(CO)c(/C=N/NC(=O)c2ccc(O)cc2)c1O,inactive
17,COc1ccc(CN2CCC3(CC2)CC(O)CCO3)c(OC)c1 (stereo unspecified),inactive
18,COc1ccc2cc1Nc1ccc(cc1)C[C@H](NCc1cccc(C(=O)O)c1)C(=O)N(C)[C@H](C(=O)Nc1ccccc1OCc1ccccc1)C2,4.73 µM (active)
19,CCc1ccc(OCC(=O)Nc2ccc(-c3nc4ncccc4o3)cc2)cc1,inactive
20,CN1C[C@@H](NC(=O)CC(C)(C)C)C[C@H]1c1nc(-c2ccc(OC(F)(F)F)cc2)no1,inactive
21,O=S(=O)(c1ccc2ccccc2c1)N1CCN(C(=S)Nc2ccc(F)c(Cl)c2)CC1,1.06 µM (active)
22,CN(CC(=O)Nc1cccc(F)c1)C(=O)c1ccc(-c2cccc(C(F)(F)F)c2)o1,0.668 µM (active)
23,CCCCCCNC(=O)Cc1csc2nc(C)c(-c3cc(C)n(-c4cccc(C)c4)n3)c(=O)n12,15 µM (active)
24,CN(Cc1cccn1C)C(=O)C1CC1,inactive
